Common to all, as to assay: NCI-60 one-dose screen, 48 h (100 = growth as untreated, 0 = no growth, -100 = all killed)
Holding throughout (settings): 10 µM unless noted

Test [1] deals with DU-145 prostate.
For test [2], the system named is K-562 leukemia.
For test [3], the system named is MALME-3M melanoma.
Test [4] has as its system MDA-MB-231 breast.
In test [5] the test system is RXF 393 renal.
Test [6] relates to SF-268 CNS.
For test [7], the system named is SF-295 CNS.
Test [8] concerns SF-539 CNS.
For test [9], the system named is UACC-257 melanoma.
For test [10], the system named is M14 melanoma.
In test [11] the test system is HCT-15 colon.
Test [12] deals with HT29 colon.
Test [13] concerns SNB-75 CNS.
For test [14], the system named is SNB-19 CNS.
The test system of test [15] is U251 CNS.
Test [16] concerns PC-3 prostate.
The test system of test [17] is SK-MEL-5 melanoma.
Test [18] deals with UACC-62 melanoma.
Test [19] concerns LOX IMVI melanoma.
The subject of test [20] is SK-MEL-28 melanoma.

About 83,000 compounds went through this panel and 20% of them were active in at least one assay; those are over-represented in the sample as a whole.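 96-well plates, one dose, 48 hours. Percent growth reported; active if below 10.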 A number with no mark means an inactive call. The source made the active and inactive calls.

Turning to `CNC(=O)c1cc(Oc2ccc3nc(Nc4ccc(Cl)c(C(F)(F)F)c4)ccc3c2)ccn1`, the growth in test [1] is 75.7%; in [2] it was 40.4%; in [3], 82.9%; in [4] it was 77.8%; in [5], 74.6%; in test [6] it was 66.5%. The growth was 66% in test [7]; 84.8% in test [8]; 46.8% in [9]; 48.2% in [10]; 41.2% in [11]; 39.6% in test [12]. Also, the growth is 82.7% in test [13]; 77% in test [14]; 56.8% in test [15]; 21.7% in test [16]; 60.5% in [17]; 47.3% in [18]. Besides, the growth in test [19] is 60.8%; in test [20] it was 68.6%.

For the compound `Cc1ccc(-n2c(-c3ccccc3)c(-c3ccccc3)c3c(SCC(=O)n4[nH]c(N)cc4=O)ncnc32)cc1`, the growth in [1] is 108%; in test [2], 77.1%; in test [3], 97.6%; in test [4], 83.3%; in test [5] it was 96.6%; in [6] it was 107%. Besides, the growth in test [7] is 89.3%; in test [8] it was 96%; in test [9] it was 94.1%; in [10] it was 94.3%; in test [11], 101%; in [12] it was 94%. The growth is 97.1% in test [13]; 91.8% in [14]; 87% in [15]; 79.4% in test [16]; 87.3% in test [17]; 77.4% in test [18]. In addition, the growth in [19] was 97.7%; in test [20], 101%.

With `COc1ccc(-c2nc(SC(C)C)nc(NNC(N)=S)c2C#N)cc1`, the growth in test [1] was 77.7%; in test [2], 16.9%; in test [3] it was 51.7%; in test [4], 43.3%; in test [5], 63.7%; in test [6], 62.5%. Besides, the growth in [7] is 55.2%; in test [8], 50.1%; in [9], 82.7%; in [10], 53.8%; in test [11], 23.6%; in [12], 85%. Also, the growth is 32.3% in test [13]; 38% in test [14]; 52.8% in [15]; 55.6% in [16]; 28.9% in [17]; 22.2% in test [18]. Besides, the growth is 40.2% in test [19] and 58.7% in test [20].

With `O=C1Nc2ccccc2/C1=C/c1cn(C(=O)c2c(Cl)cccc2Cl)c2ccccc12`, the growth in test [1] was 59.3%; in [2], 45.7%; in test [3] it was 117%; in test [4] it was 55.1%; in test [5], -4.11% (active); in test [6], 56.6%. Besides, the growth in [7] is 44.5%; in [8], 67.4%; in test [9] it was 79.2%; in test [10], 66.2%; in [11], 31%; in test [12], 69.7%. For the same compound, the growth is 54.7% in test [13]; 68.7% in [14]; 35.8% in test [15]; 41.7% in test [16]; 63.1% in test [17]; 36.7% in test [18]. Besides, the growth was 48.4% in test [19] and 81.5% in [20].

On to `O=C1/C(=C\c2c[nH]c3ccccc23)c2ccccc2N1c1c(Cl)cccc1Cl`, for which the growth is 14.5% in test [1]; -0.66% (active) in [2]; -16.8% (active) in test [3]; -2.7% (active) in [4]; -43.5% (active) in test [5]; 23.7% in test [6]. In addition, the growth in [7] is -47.9% (active); in test [8], -59.9% (active); in test [9] it was 23.6%; in test [10], -86.3% (active); in test [11], 5.59% (active); in test [12], -29.6% (active). The growth in [13] is 39.2%; in [14], 37%; in test [15], -34% (active); in test [16] it was 2.68% (active); in test [17] it was -39.2% (active); in [18], -58.6% (active). The growth was -100% (active) in test [19] and -30.6% (active) in test [20].

Regarding `Cc1ccc(S(=O)(=O)N/N=C\c2cc(Cl)ccc2O)cc1`, the growth in [1] was 92.1%; in [2] it was 82%; in [3], 95.3%; in test [4] it was 93.8%; in test [5] it was 91%; in test [6], 94.7%. In addition, the growth in test [7] is 92.1%; in test [8], 76.6%; in test [9], 107%; in test [10] it was 96.2%; in test [11] it was 81.8%; in [12], 103%. For the same compound, the growth in test [13] is 88.5%; in [14], 86.2%; in test [15], 90.4%; in test [16], 93.6%; in test [17] it was 99.6%; in test [18], 106%. For the same compound, the growth was 88.3% in [19] and 98.3% in test [20].

As to `O=c1c2c3c(sc2n2c(-c4cc(-c5ccccc5)nn4-c4ccccc4)nnc2n1Cc1ccccc1)CCCC3`, the growth in [1] is 107%; in test [2] it was 27.1%; in test [3], 123%; in [4], 94.2%; in test [5], 90%; in [6], 89.2%. Also, the growth in [7] is 5.76% (active); in [8] it was 112%; in test [9], 106%; in [10], 92.4%; in [11] it was 91.3%; in test [12] it was 88.6%. Also, the growth in test [13] is 92.3%; in [14], 89.6%; in test [15], 70.3%; in test [16], 69.1%; in test [17], 129%; in test [18], 103%. Besides, the growth in [19] was 92.9%; in test [20], 111%.

`NCCCNc1nc2ccccc2c2c(=O)c3cccc(Cl)c3sc12`: the growth in test [1] was -14.3% (active); in test [2], -21.1% (active); in test [3], 41.6%; in test [4] it was -18.3% (active); in test [5], 29.5%; in [6], 26.5%. In addition, the growth in test [7] was 26.8%; in test [8] it was 66.3%; in [9], 72.8%; in test [10], -46.4% (active); in test [11], -79.6% (active); in [12], -63.2% (active). In addition, the growth in test [13] is 41.7%; in [14] it was 49.8%; in test [15] it was -51.7% (active); in [16] it was 43.8%; in [17] it was 60.3%; in test [18], 51.4%. Besides, the growth in [19] is -90% (active); in test [20], 53.2%.

Values taken from PubChem BioAssay (NCI).
